Among the data in PubChem BioAssay AID1578 (Sanford-Burnham Center for Chemical Genomics, 2009) are inhibition values, retold here.

In all, about 290,000 compounds went through this assay and about 3,000 (1%) were called active. Shown is part of a subset that was picked to be rich in actives. A number with no mark means an inactive call. Cut-off read from the data, not from the text of the source: active = inhibition mostly above about 36% (no sharp cut-off); inactive = mostly below about 34%.

The nature of the assay: NOD1 signaling inhibitors, primary screen, cell-based, luminescence, uHTS (AID 1578).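 Note: HEK-293T reporter cells stimulated with the NOD1 agonist gamma-tri-DAP.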 The note with it: NOD1-driven NF-kB luciferase reporter cells, at 4 µM, stronger effect = higher value. On the technique in general: Reporter assays use an easily measured gene product as a stand-in for the process of interest.
The term inhibition denotes the relative decrease from the control value, in per cent. With `O=C(NCCc1ccccc1)C(=O)NCC1OCCCN1S(=O)(=O)c1cccs1` (stereo unspecified), the inhibition is -40.9%.

As to `CCCOc1ccc(N2C(=O)CC(N(Cc3ccco3)C(=O)CC)C2=O)cc1` (stereo unspecified), the inhibition was -3.4%.

In the case of `COc1ccc(C(=O)NC2CCCc3c2cnn3-c2cccc(C)c2C)o1` (stereo unspecified), the inhibition was 0.8%.

As to `CCOC(=O)CC(=O)CSc1nc2ccccc2c(=O)n1-c1ccc(C(=O)N2CCOCC2)cc1`, the inhibition is 6.8%.

Regarding `C(=N\Nc1ccc2ccccc2n1)/c1ccc2c(c1)OCCO2`, the inhibition is 71.8% (active).

Consider `O=C(CN1CCCCCC1)NCc1ccccc1`, for which the inhibition is -25.9%.

For the compound `COC(=O)N/N=C(\C)c1ccc2ccccc2c1OC(F)F`, the inhibition is -30%.

With `NC(=O)CC(NC(=O)c1ccccc1)c1ccc(NCCOc2ccccc2)c([N+](=O)[O-])c1` (stereo unspecified), the inhibition is 1.2%.

As for `O=C(O)Cc1cc(I)c(Oc2ccc(O)c(I)c2)c(I)c1`, the inhibition is -16.4%.

Turning to `O=C1OCCC1Sc1nnc(-c2ccc(Br)cc2)o1` (stereo unspecified), the inhibition is -16%.

On to `Cc1cc(C(=O)O/N=C(\N)c2ccc(C(C)(C)C)cc2)no1`, for which the inhibition was -2.5%.

As for `CC(C)[C@H](N)c1nnc(SCc2ccc(Cl)cc2)o1`, the inhibition was -4.6%.

As for `Cc1ccc([N+](=O)[O-])cc1N(CC(=O)NCC1CCCO1)S(C)(=O)=O` (stereo unspecified), the inhibition is 60.2% (active).

As for `COc1ccc(-n2c(C)cc(/C=C3\SC(=S)NC3=O)c2C)cc1`, the inhibition was -70.7%.

For `O=C(/C(=N\Nc1ccccc1)Sc1nnnn1-c1ccccc1)c1ccccc1`, the inhibition was 93.1% (active).

In the case of `CN(C)C(=O)c1cc(F)ccc1Sc1cc(Cl)ccc1Cl`, the inhibition was -6.9%.

`C=CCC(c1ccccc1F)N(CCN1CCOCC1)C(=O)Nc1cccc(Cl)c1` (stereo unspecified): the inhibition was 7.7%.

For the compound `CCn1c(C)nc2cc(C(=O)NNC(=O)Nc3cccc(Cl)c3)ccc21`, the inhibition is -5.3%.

On to `COc1ccc(C(C)NC(=S)NCc2ccc(F)cc2)cc1` (stereo unspecified), for which the inhibition is 55.1% (active).

With `O=C(Nc1ccccc1)Nc1cc([N+](=O)[O-])ccc1F`, the inhibition is -17.9%.

For the compound `COc1ccccc1NC(=O)C(CCS(C)(=O)=O)N1C(=O)c2ccccc2C1=O` (stereo unspecified), the inhibition is -3.2%.

`COc1cccc(Nc2c(Nc3cccc(OC)c3)c(=O)c2=O)c1`: the inhibition was -10.3%.

As to `CCCCNC(=O)c1cc2c(=O)n(CC)c3ccccc3c2s1`, the inhibition was -5.9%.

Regarding `Cc1cccc(C)c1OCCN1C(=O)NC(C)(c2ccccc2)C1=O` (stereo unspecified), the inhibition was -8.3%.

For the compound `O=C1OCCC1Sc1nnc(-c2ccccc2)o1` (stereo unspecified), the inhibition was 0.8%.

`Oc1c(Br)cc(C=Nc2ccc3nc(-c4ccccc4)[nH]c3c2)c(O)c1Br`: the inhibition is 33.9%.

`O=C(Nc1ccc(Br)cc1)c1cccc(N2C(=O)C3C4CCC(C4)C3C2=O)c1` (stereo unspecified): the inhibition was 11.1%.

Turning to `Cc1cc2cc(C)c(NCCNC(=O)c3ccccc3Cl)nc2cc1C`, the inhibition is -21.1%.

Consider `O=C(CC1C(=O)NCCN1Cc1cccc(F)c1)NC1CCC1` (stereo unspecified), for which the inhibition was -28.3%.

As to `CN(C1CCCCC1)S(=O)(=O)c1ccc(NC(=O)c2ccco2)cc1`, the inhibition was 1.3%.

As to `CCOC(=O)c1ccc(NC(=S)NCCc2ccccc2F)cc1`, the inhibition is -22.7%.

Consider `Brc1ccc(CSc2ncn[nH]2)cc1`, for which the inhibition is 19%.

Turning to `O=C(NCCc1csc(-c2ccccc2)n1)c1c(F)cccc1F`, the inhibition was -19.1%.

In the case of `CCOc1ccc(N(CC(=O)N2CCCCC2)S(=O)(=O)c2ccc(Cl)cc2)cc1`, the inhibition was 5.7%.

For the compound `COc1ccc(O)c(CN2CCC(n3nccc3NC(=O)CCOc3ccccc3)CC2)c1`, the inhibition was -1.2%.

As to `CCOC(=O)c1c(-c2ccccc2)csc1NC(=O)C(C)NCc1ccco1` (stereo unspecified), the inhibition was 1.6%.

On to `Nc1[nH]nc2nc3ccccc3cc12`, for which the inhibition was -21.2%.

Consider `O=C(CCCn1cc([N+](=O)[O-])cn1)Nc1cccnc1`, for which the inhibition was -11.6%.

`Cc1cc(SCC(=O)c2cccs2)n2nc(C)c(-c3ccc(Cl)cc3)c2n1`: the inhibition was 79.4% (active).

In the case of `CCOC(=O)c1cnn(-c2nc(C)nc3sc4c(c23)CCC4)c1N`, the inhibition is -33%.

In the case of `COc1ccc(NC(=O)Nc2cnccn2)c(OC)c1`, the inhibition was -27.1%.

With `CCCNC(=O)COC(=O)CCC(=O)c1cccs1`, the inhibition is -7.8%.

`CC1CCc2cc(F)ccc2N1C(=O)CCl` (stereo unspecified): the inhibition is 66.7% (active).

On to `Cc1nnsc1NC(=O)OCc1ccc(C(C)(C)C)cc1`, for which the inhibition was 58.9%.

Take `NC(=O)c1ccc(NC(=O)CCNC(=O)c2ccco2)cc1`: the inhibition is 0%.

On to `COc1cc(/C=C2\COC/C(=C\c3ccc(O)c(OC)c3)C2=O)ccc1O`, for which the inhibition is 0%.

As to `CC1=NN(c2cccc(C(=O)O)c2)C(=O)/C1=C\C=C\c1ccco1`, the inhibition is -11.6%.

Take `COCCn1c(SCC(=O)Nc2cccc(C(=O)OC)c2)nc2ccccc2c1=O`: the inhibition was 2.6%.

Consider `Cc1cc(OCC(=O)NCCN2CCOCC2)cc(C)c1Cl`, for which the inhibition was 84.9% (active).

In the case of `N#Cc1cc(NCC2CCCO2)c([N+](=O)[O-])cc1C#N` (stereo unspecified), the inhibition is -23.8%.

As for `COc1cc(OC)cc(-n2nnnc2SCC(=O)Nc2nc3c(s2)CCCC3)c1`, the inhibition was -3.7%.

With `CC1CC(C)(C)Nc2ccc(OC(=O)c3ccco3)cc21` (stereo unspecified), the inhibition was 44.8%.

For the compound `O=C(Cn1c(=O)c2sccc2n(Cc2ccc([N+](=O)[O-])cc2)c1=O)NCCc1ccccc1`, the inhibition was -16.6%.

With `Cc1ccc(NCc2cccnc2)c(Br)c1`, the inhibition is -14.3%.

For the compound `COc1ccccc1/C=C/C(=O)c1ccccc1`, the inhibition was -6.9%.

On to `N#Cc1c(NC(=O)c2ccccc2Cl)n(Cc2ccccc2)c2nc3ccccc3nc12`, for which the inhibition was 83.5% (active).

As for `CCSc1nsc(NC(=O)Nc2ccccc2F)n1`, the inhibition was -1.8%.

Regarding `CC1Cc2ccccc2N1c1ncnc(N)c1[N+](=O)[O-]` (stereo unspecified), the inhibition is 96.2% (active).

Regarding `CCS(=O)(=O)c1ccc2c(c1)N(S(C)(=O)=O)CC(C(=O)NCc1ccccc1OC)O2` (stereo unspecified), the inhibition is 10.4%.

As for `CCOC(=O)CNC(=O)Cc1ccc(Cl)cc1`, the inhibition was -9.2%.

Take `COc1cccc(C(=O)Nc2ccc(S(=O)(=O)Nc3nccc(C)n3)cc2)c1`: the inhibition was -16.6%.

`O=C(C1=C(c2ccccc2)C(=O)c2ccccc2C1=O)c1ccccc1`: the inhibition is 1.2%.

For `CCOC(=O)c1ccc(N2C(=O)C=CC2=O)cc1`, the inhibition was 80.8% (active).

Regarding `O=C(c1ccc2nc(Cc3cccc(Cl)c3)oc2c1)N1CCC[C@H]1CO`, the inhibition is -34%.

For the compound `O=C(NNc1ccc(F)cc1F)C1CCC1`, the inhibition is -1.9%.

As for `Fc1ccc(-c2nnc(NC3=NCCCCC3)o2)cc1`, the inhibition is 46.2%.

For the compound `Cc1ccc(CN(C(=O)c2ccc([N+](=O)[O-])cc2)C2CCS(=O)(=O)C2)o1` (stereo unspecified), the inhibition is -50%.

For `Cc1c(CC(=O)NCCCC(=O)O)c(=O)oc2cc3occ(-c4ccccc4)c3cc12`, the inhibition is -6.5%.

As for `COc1cc(/C=C(/Sc2nnc(-c3ccc(F)cc3)o2)C(=O)O)ccc1OC(F)F`, the inhibition was -21.8%.

As to `COc1ccccc1NC(=O)C(=O)N/N=C/c1ccc([N+](=O)[O-])s1`, the inhibition was 74.8% (active).

As to `O=C(Nc1ncc([N+](=O)[O-])s1)c1cccc([N+](=O)[O-])c1`, the inhibition was 10.4%.

With `O=C(CCNC(=O)N1CCn2c1nc1ccccc12)NCc1ccc(Cl)cc1`, the inhibition is -26.9%.

As for `Cc1ccc(C(=O)CC2(O)C(=O)N(C)c3ccccc32)s1` (stereo unspecified), the inhibition was -9.2%.

Take `CCCSc1nc(SCC(=O)NCc2ccccc2)c2c3c(sc2n1)COC(C)(C)C3`: the inhibition is -25.4%.

Consider `CC(C)N(C(=O)CO/N=C/c1cccc([N+](=O)[O-])c1)C(C)C`, for which the inhibition was -4.4%.

`Cc1ccc(NC(=O)CN2C(=O)S/C(=C\c3ccc(C(=O)O)cc3)C2=O)cc1`: the inhibition is -12.7%.

Regarding `O=C(CSc1nnc(CNC(=O)c2ccccc2)o1)NCCc1ccccc1`, the inhibition is 72% (active).

For the compound `COc1ccc(NC(=O)C2=CC(c3ccco3)=NS(=O)(=O)N2C)cc1OC`, the inhibition is -21.6%.

Take `Cc1ccc(CCCOC(=O)CN2CCCCC2)cc1`: the inhibition is -29.9%.

As to `CN1CCN(CCCNC(=O)Cn2nc(-c3ccccc3)ccc2=O)CC1`, the inhibition is -20.1%.

In the case of `O=C(Nc1ccccc1C(=O)O)c1ccc(Br)c(S(=O)(=O)NCc2ccccc2)c1`, the inhibition is -0.6%.

Consider `N#Cc1ccc(-n2c(-c3ccccc3)nnc2-c2ccccc2)cc1C#N`, for which the inhibition is 42.1% (active).

For `CCCCCc1ccc(-c2ccc(/C=C/C(N)=O)cc2)nc1`, the inhibition was -38.2%.

As to `CC(/C=N/n1cnnc1)=C\c1ccccc1`, the inhibition is -1%.

`CC(C)OC(=O)CC(=O)CSc1nc2c(cc1C#N)CCCCCC2`: the inhibition was -24.1%.

As for `Cc1sc(NC(=O)c2ccccc2)c(C(=O)c2ccccc2)c1C`, the inhibition was 14.5%.

Turning to `Clc1ccc(-c2cnn3c(-c4ccncc4)ccnc23)cc1`, the inhibition is 52% (active).

`Cn1c(=O)oc2cc(S(=O)(=O)NCCC(=O)N3CCN(c4ccccc4)CC3)ccc21`: the inhibition is -5.7%.

As for `CCCCNCc1cc(Cl)c(OCCC)c(OCC)c1`, the inhibition is -20.5%.

Take `c1csc(-c2nc(N3CCOCC3)c3ccccc3n2)c1`: the inhibition is -9.5%.

On to `COC(=O)c1ccc(CSc2n[nH]c(-c3ccccc3)n2)o1`, for which the inhibition was -16.9%.

On to `COC(=O)c1ccc2nc(-c3ccc4c(c3)OCO4)cn2c1`, for which the inhibition was 68.3% (active).

`O=C(NC1CC1)C1CCN(C2CCN(C(=O)/C=C/c3cccc(F)c3F)CC2)CC1`: the inhibition was -10.9%.

In the case of `Nc1cccc(Nc2ncnc3ccccc23)c1`, the inhibition was 3%.

Consider `Cc1cc(C)cc(OCC(=O)Nc2ccc(CN3CCCCC3)cc2)c1`, for which the inhibition was -37.6%.

As for `Cc1cccc(-n2ncc3c2CCCC3NC(=O)C2CCOCC2)c1C` (stereo unspecified), the inhibition is 9.8%.

On to `COc1cccc(OCc2cc(C(=O)N3CCC(c4ccncc4)CC3)no2)c1`, for which the inhibition was 26.7%.

Regarding `COc1ccc2c(CC(=O)NCCN3C(=O)S/C(=C\c4cccnc4)C3=O)coc2c1`, the inhibition is 68% (active).

Regarding `Cc1cccc(COCC(CC(C)C)N2CCN(C(=O)c3ccc(C(F)(F)F)cc3)CCC2=O)c1` (stereo unspecified), the inhibition was -5.2%.

For `Cc1cc(C)c(C#N)c(SCC(=O)c2ccc(Cl)cc2Cl)n1`, the inhibition was 68.6% (active).

On to `O=C(CCn1c2c(c3ccccc31)CCCC2)NNC(=O)c1ccccc1Cl`, for which the inhibition is -15.4%.
